In the library only some 19% were active in any assay of this set; here they are far more common.
S-ASM inh = blocks human secretory acid sphingomyelinase | P17405 | placental ASM, HMU-PC fluorogenic substrate, 60 min | Potency, µM (series often up to 57.5 µM), for the others: top-dose activity change, negative = inhibition, hits mostly inhibitors | actives 0.006% (n = 340,000) | AID 504937; note: potency is the fitted concentration of half-maximal effect
Target sequence (P17405 47-631 limits assumed): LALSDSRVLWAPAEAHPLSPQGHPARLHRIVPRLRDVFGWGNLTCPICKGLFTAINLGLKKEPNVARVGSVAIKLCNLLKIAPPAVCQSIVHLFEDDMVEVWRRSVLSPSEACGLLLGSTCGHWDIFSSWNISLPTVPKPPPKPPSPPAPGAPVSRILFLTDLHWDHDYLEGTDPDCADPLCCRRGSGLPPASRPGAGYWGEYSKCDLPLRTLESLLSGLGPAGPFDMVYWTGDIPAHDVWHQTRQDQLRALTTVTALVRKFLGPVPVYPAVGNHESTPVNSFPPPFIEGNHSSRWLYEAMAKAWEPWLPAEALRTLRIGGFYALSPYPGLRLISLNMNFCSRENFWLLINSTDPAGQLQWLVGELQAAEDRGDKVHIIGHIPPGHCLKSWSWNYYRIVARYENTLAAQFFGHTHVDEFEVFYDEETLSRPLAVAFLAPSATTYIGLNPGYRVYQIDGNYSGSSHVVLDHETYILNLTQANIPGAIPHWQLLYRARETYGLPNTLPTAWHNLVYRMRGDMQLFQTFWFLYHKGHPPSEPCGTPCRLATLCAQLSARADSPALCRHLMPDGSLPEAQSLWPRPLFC
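Fluorogenic HMU-PC substrate (9 uM final) is turned over by placental ASM in 60 min at 37 C after a 10 min compound preincubation. Reaction ended by alkaline stop (pH 10), with fluorescence read at 386/447 nm.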
TDP1 cell noCPT = qHTS for Inhibitors of human tyrosyl-DNA phosphodiesterase 1 (TDP1): qHTS in cells in absence of CPT. DT40 Tdp1-/- hTDP1 cells, no CPT, ATP luminescence, 48 h. actives 15% (n = 420,000). Potency, µM (top dose mostly 46.2 µM), for inactives: at the top dose activity change, negative = growth inhibition, hits mostly inhibitors. AID 686978, 2013; note: potency is the fitted concentration of half-maximal effect; % is set by controls: 0 for no effect and ±100 for the full control effect; nearly all actives have a fitted effect of over 55% in size
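DT40 Tdp1-/-;hTDP1 cells, no CPT (DMSO vehicle only), 400 cells/well; compounds pin-transferred; ≥48 hr, 37 °C; CellTiter-Glo 30 min RT dark, luminescence read.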
HepG2 tox = counter-screen for TGF-b inhibitors: cytotoxicity in HepG2 cells | HepG2 CAGA-GFP viability, ATP luminescence, 18 h | Potency, µM (highest dose often 46.1 µM), inactives show at the top dose activity change, negative = cytotoxicity, usual class: cytotoxic | actives 0.76% (n = 410,000) | AID 588856; note: potency is the fitted concentration of half-maximal effect
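HepG2 CAGA-GFP cells (1000/well, DMEM with 1% FBS) received compound, then TGF-beta at 500 pg/mL final, and were incubated 18 hours at 37 degrees C. Viability was read by CellTiter-Glo luminescence. Media-only wells were set as complete cell-killing and DMSO as no toxicity.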
IL1B secr inh = inhibitors of inflammasome signaling (IL-1 beta secretion) | THP-1 LPS/ATP IL-1B secretion, AlphaLISA, 16 h; stronger effect = lower value | AID 743279 | actives 4.7% (n = 360,000) | activity change, % at 57.5 µM; in the data active = activity change below about -50%; inconclusive = mostly about -30% to -49%; note: % is set by controls: 0 for no effect and ±100 for the full control effect
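Secreted IL-1B measured by AlphaLISA bead assay after 16 h compound exposure of THP-1 cells; compounds (final up to 57.5 uM) added 1 h before LPS (250 ng/mL) and ATP (1.25 mM) stimulation; lower signal means less secretion.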
TDP1 cell CPT = DT40-hTDP1 cell growth loss with CPT; chicken DT40 Tdp1-/-;hTDP1 cells + 20 nM CPT, ATP luminescence, 48 h; Potency, µM (doses to about 46.2 µM), for inactives: top-dose activity change, negative = growth inhibition, most hits filed as inhibitors; actives 12% (n = 420,000); note: potency is the fitted concentration of half-maximal effect; % is set by controls: 0 for no effect and ±100 for the full control effect; nearly all actives have a fitted effect of over 55% in size
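Chicken DT40 Tdp1-/- cells complemented with human TDP1, 400 cells/well, exposed to compounds plus 20 nM camptothecin for at least 48 h at 37 C; viability read as ATP content by CellTiter-Glo luminescence.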
TGFb inhibitor = blocks TGF-b signaling | actives 1.2% (n = 410,000) | AID 588855 | HepG2 CAGA-GFP TGF-b/SMAD3 reporter, GFP fluorescence, 18 h; TGF-beta stimulated, 500 pg/mL final | Potency, µM (series often up to 46.1 µM), for inactives: at the highest dose activity, negative = inhibition, hits mostly inhibitors; note: potency is the fitted concentration of half-maximal effect; % is set by controls: 0 for no effect and ±100 for the full control effect; nearly all actives have a fitted effect of over 65% in size
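GFP signal (ex488/em500-530) from TGF-beta-stimulated HEPG2 CAGA-GFP cells, 500 pg/mL final, 18 h at 37 degrees C in DMEM plus 1% FBS, normalized to unstimulated and DMSO-stimulated controls.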
* hit, by the source's call; i = inactive; ? = inconclusive; nt = no result shown. Unless noted, calls come from the whole dose curve; as a rule, active = well fitted curve in the direction sought with a large enough effect; inconclusive = small, poorly fitted or top-dose-only effect, or another doubt; inactive = no such curve, though single readings can be large; an effect the other way counts as inactive or inconclusive.

SMILES	S-ASM inh	TDP1 cell noCPT	HepG2 tox	IL1B secr inh	TDP1 cell CPT	TGFb inhibitor
COC(=O)C(C)n1nnc2sc(-c3ccccc3)cc2c1=O (configuration not stated)	47%	18µM*	-8%	-9	?	0%
Cc1cccc(C)c1OCC(=O)NNC(=O)c1ccoc1C	2%	-1%	-1%	2	-10%	7%
C/C=C/c1ccc(OCC(=O)O)c(OC)c1	-4%	-16%	3%	16	-2%	-18%
O=C(NNc1nc2cc3c(cc2s1)OCO3)c1ccccc1	-3%	?	3%	-17	-10%	15%
Cc1cccc(NC(=O)CN2C(=O)C3(SCC(=O)N3c3ccccc3)c3ccccc32)c1 (configuration not stated)	nt	?	-15%	nt	23µM*	?
Cc1nn(C)cc1CN1CCCC(C(=O)c2ccc(-c3ccccc3)c(F)c2)C1 (configuration not stated)	0%	18µM*	-12%	-57*	18µM*	-10%
CC(=O)Nc1sc(C)c(C)c1C(=O)OCC(=O)NC(C)c1ccccc1 (configuration not stated)	nt	?	-7%	1	?	4%
C/C(=N/NC(=S)Nc1cccc(C)c1)c1cccc([N+](=O)[O-])c1	-10%	13µM*	-35%	-21	12µM*	?
CCOc1cc(CNC(=O)C(NS(=O)(=O)c2cccs2)C(C)C)cc(OCC)c1OCC (configuration not stated)	nt	-4%	-15%	nt	0%	-1%
CCOC(=O)C1(CC2CC2)CCN(Cc2ccc3cccc(F)c3n2)CC1	-1%	16µM*	-28%	?	21µM*	-20%
Cc1coc2cc3oc(=O)c(CCC(=O)N4CCC(C(=O)O)(c5ccccc5)CC4)c(C)c3cc12	39%	-4%	-25%	45	-1%	-14%
CC(CN1CCN(CC(C)C(=O)c2ccccc2)CC1)C(=O)c1ccccc1 (configuration not stated)	0%	-18%	-28%	2	?	3%
CCOc1ccc(NC(=O)c2cccc3c(=O)c4c([nH]c23)CCCC4)cc1	nt	-25%	6%	nt	-19%	5%
Cc1ccc2nc(SCC(=O)N3c4ccccc4CC3C)c(C)cc2c1 (configuration not stated)	-15%	15µM*	-37%	-11	23µM*	0%
CCn1c(-c2cc(-c3ccccc3)sc2N)n[nH]c1=S	2%	8.2µM*	-46%	11	?	?
COc1ccc(NC(=O)C(c2ccccc2)N2CCN(c3ccccn3)CC2)cc1Cl (configuration not stated)	-7%	?	2%	-17	23µM*	-11%
O=C(C(=O)N1CCN(c2ccc([N+](=O)[O-])cc2)CC1)c1cn(CC(=O)N2CCOCC2)c2ccccc12	-17%	?	0%	i	?	2%
Cc1ccc(N(C(=O)CCCC(=O)Nc2ccccn2)C(C(=O)NC2CCCC2)c2ccc(O)cc2)cc1C (configuration not stated)	6%	?	0%	-75*	?	?
Cc1ccc(S(=O)(=O)C(CNC(=O)COc2ccc(Cl)cc2)c2ccco2)cc1 (configuration not stated)	nt	?	-9%	nt	23µM*	?
COc1ccccc1-c1nc2c(c(SCc3cc(C)ccc3C)n1)Cc1c(CO)cnc(C)c1O2	nt	10µM*	1%	nt	9.2µM*	0%
COc1cc(-c2cc(C(=O)Nc3ccncc3)c3ccccc3n2)cc(OC)c1OC	2%	1.3µM*	-20%	-50*	2.9µM*	-3%
O=C1SCCC1NC(=O)C(c1ccccc1)c1ccccc1 (configuration not stated)	1%	-21%	-1%	nt	23%	-13%
CC(=O)c1cccc(NC(=O)C2CCN(c3ncnc4c3nc3n4CCCCC3)CC2)c1	nt	?	-25%	nt	?	18µM*
